Test results from PubChem BioAssay AID1159580 (chemical genetic matrix, 2015).
Where “and” joins values, the source holds several entries; their conditions need not be identical. Identical values can stand only once. Hit rate of the full screen: of about 5,500 compounds, about 2,000 (36%) were called active. Not shown: some 18% with an inconclusive outcome. Rule as the data show it: active = normalized growth mostly below about 0.91 (no sharp cut-off); inconclusive = no clear call, values can overlap the other calls; inactive = mostly above about 0.92. The list shows a part of the results.

Test: chemical genetic growth profiling, strain panel (AID 1159580);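 also: tested at 20 µM; growth read once vehicle control cultures reached saturation at 30 °C; 1 = growth at the plate median or of vehicle wells; lower values mean less growth of the strain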
Settings: growth OD

Measured: normalized growth

Cc1ccccc1C(OCCN(C)C)c1ccccc1 (stereo not given)
inactive: S. cerevisiae deletion strains, locus YJR075W, strain HOC1, hits give low values 0.986 and 0.988 | S. cerevisiae deletion strains, locus YKL009W, strain mrt4, hits give low values 0.999 | S. cerevisiae deletion strains, locus YKL068W, hits give low values 0.996 | S. cerevisiae deletion strains, locus YKL085W, strain MDH1 (second series), hits give low values 1 | S. cerevisiae deletion strains, locus YKL085W, strain MDH1, hits give low values 1 | S. cerevisiae deletion strains, locus YKL160W, strain elf1, hits give low values 1.01 | S. cerevisiae deletion strains, locus YKL190W, strain CNB1, hits give low values 0.996 | S. cerevisiae deletion strains, locus YKR001C, strain vps1, hits give low values 1.03 | S. cerevisiae deletion strains, locus YKR026C, strain gcn3, hits give low values 1.01 | S. cerevisiae deletion strains, locus YKR091W, strain srl3, hits give low values 1.01 | S. cerevisiae deletion strains, locus YLL001W, strain dnm1, hits give low values 1 | S. cerevisiae deletion strains, locus YLL026W, hits give low values 1.01 | S. cerevisiae deletion strains, locus YLL041C, strain sdh2, hits give low values 0.998 | S. cerevisiae deletion strains, locus YLR027C, strain aat2, hits give low values 0.994 | S. cerevisiae deletion strains, locus YLR039C, strain RIC1, hits give low values 1.14 | S. cerevisiae deletion strains, locus YLR058C, strain SHM2, hits give low values 0.996 | S. cerevisiae deletion strains, locus YLR102C, strain apc9, hits give low values 1 | S. cerevisiae deletion strains, locus YLR113W, strain HOG1, hits give low values 0.956 | S. cerevisiae deletion strains, locus YLR221C, strain rsa3, hits give low values 1.01 | S. cerevisiae deletion strains, locus YLR258W, strain gsy2, hits give low values 1 | S. cerevisiae deletion strains, locus YLR262C, strain YPT6 (second series), hits give low values 1.05 | S. cerevisiae deletion strains, locus YLR262C, strain YPT6, hits give low values 1.13 | S. cerevisiae deletion strains, locus YLR268W, strain sec22, hits give low values 1.05 | S. cerevisiae deletion strains, locus YLR320W, strain mms22, hits give low values 1.02 | S. cerevisiae deletion strains, locus YLR330W, strain CHS5, hits give low values 1.01 | S. cerevisiae deletion strains, locus YLR342W, strain FKS1 (second series), hits give low values 1 | S. cerevisiae deletion strains, locus YLR342W, strain FKS1, hits give low values 1.03 | S. cerevisiae deletion strains, locus YLR357W, strain rsc2, hits give low values 1.01 | S. cerevisiae deletion strains, locus YLR370C, strain arc18, hits give low values 1 | S. cerevisiae deletion strains, locus YLR371W, strain rom2, hits give low values 1.01 | S. cerevisiae deletion strains, locus YLR384C, strain iki3, hits give low values 1.01 | S. cerevisiae deletion strains, locus YLR418C, strain cdc73, hits give low values 0.94 | S. cerevisiae deletion strains, locus YML016C, strain PPZ1, hits give low values 1 | S. cerevisiae deletion strains, locus YML032C, strain rad52, hits give low values 1.01 | S. cerevisiae deletion strains, locus YML120C, strain ndi1, hits give low values 1.01 | S. cerevisiae deletion strains, locus YML124C, strain tub3, hits give low values 1 | S. cerevisiae deletion strains, locus YMR058W, strain fet3, hits give low values 0.977 | S. cerevisiae deletion strains, locus YMR078C, strain ctf18, hits give low values 1.01 | S. cerevisiae deletion strains, locus YMR125W, strain sto1, hits give low values 1.01 | S. cerevisiae deletion strains, locus YMR129W, hits give low values 1.01 | S. cerevisiae deletion strains, locus YMR205C, strain PFK2, hits give low values 1.02 | S. cerevisiae deletion strains, locus YMR223W, strain ubp8, hits give low values 0.997 | S. cerevisiae deletion strains, locus YMR231W, strain pep5, hits give low values 0.998 | S. cerevisiae deletion strains, locus YMR263W, strain SAP30, hits give low values 0.985 | S. cerevisiae deletion strains, locus YMR307W, strain GAS1, hits give low values 1.01 | S. cerevisiae deletion strains, locus YNL067W, strain RPL9B, hits give low values 0.994 | S. cerevisiae deletion strains, locus YNL071W, strain lat1, hits give low values 1 | S. cerevisiae deletion strains, locus YNL128W, strain TEP1, hits give low values 1 | S. cerevisiae deletion strains, locus YNL153C, strain GIM3, hits give low values 1.01 | S. cerevisiae deletion strains, locus YNL175C, strain NOP13, hits give low values 1 | S. cerevisiae deletion strains, locus YNL183C, strain NPR1, hits give low values 0.945 | S. cerevisiae deletion strains, locus YNL197C, strain WHI3, hits give low values 1 | S. cerevisiae deletion strains, locus YNL209W, strain ssb2, hits give low values 1 | S. cerevisiae deletion strains, locus YNL224C, strain SQS1, hits give low values 0.994 | S. cerevisiae deletion strains, locus YNL233W, strain BNI4, hits give low values 1.01 | S. cerevisiae deletion strains, locus YNL248C, strain rpa49, hits give low values 1.01 | S. cerevisiae deletion strains, locus YNL250W, strain rad50, hits give low values 0.989 | S. cerevisiae deletion strains, locus YNL271C, strain bni1, hits give low values 1.01 | S. cerevisiae deletion strains, locus YNL298W, strain CLA4, hits give low values 1.03 | S. cerevisiae deletion strains, locus YNL307C, strain MCK1, hits give low values 1.02 | S. cerevisiae deletion strains, locus YNL322C, strain KRE1 (second series), hits give low values 1.03 | S. cerevisiae deletion strains, locus YNL322C, strain KRE1, hits give low values 0.997 and 0.999 | S. cerevisiae deletion strains, locus YNR049C, strain mso1, hits give low values 1.02 | S. cerevisiae deletion strains, locus YNR052C, strain pop2, hits give low values 1.01 | S. cerevisiae deletion strains, locus YOL006C, strain TOP1, hits give low values 0.986 | S. cerevisiae deletion strains, locus YOL012C, strain htz1 0.949 | S. cerevisiae deletion strains, locus YOL147C, strain pex11, hits give low values 1.01 | S. cerevisiae deletion strains, locus YOR001W, strain rrp6, hits give low values 0.994 | S. cerevisiae deletion strains, locus YOR061W, strain CKA2, hits give low values 1 | S. cerevisiae deletion strains, locus YOR069W, strain VPS5, hits give low values 1 | S. cerevisiae deletion strains, locus YOR070C, strain gyp1, hits give low values 0.996 | S. cerevisiae deletion strains, locus YOR080W, strain dia2, hits give low values 0.996 | S. cerevisiae deletion strains, locus YOR083W, strain WHI5 (second series), hits give low values 1 | S. cerevisiae deletion strains, locus YOR083W, strain WHI5, hits give low values 1.02 | S. cerevisiae deletion strains, locus YOR106W, strain vam3, hits give low values 1.03 | S. cerevisiae deletion strains, locus YOR136W, strain idh2, hits give low values 0.988 | S. cerevisiae deletion strains, locus YOR144C, strain elg1, hits give low values 1 | S. cerevisiae deletion strains, locus YOR184W, strain ser1, hits give low values 1.03 | S. cerevisiae deletion strains, locus YOR231W, strain MKK1, hits give low values 0.961 | S. cerevisiae deletion strains, locus YOR265W, strain rbl2, hits give low values 0.994 | S. cerevisiae deletion strains, locus YOR270C, strain vph1, hits give low values 0.972 | S. cerevisiae deletion strains, locus YOR290C, strain snf2, hits give low values 1.03 | S. cerevisiae deletion strains, locus YOR316C, strain cot1, hits give low values 1 | S. cerevisiae deletion strains, locus YPL051W, strain arl3, hits give low values 0.994 | S. cerevisiae deletion strains, locus YPL078C, strain atp4, hits give low values 1 | S. cerevisiae deletion strains, locus YPL106C, strain sse1, hits give low values 1.02 | S. cerevisiae deletion strains, locus YPL240C, strain hsp82, hits give low values 0.982 | S. cerevisiae deletion strains, locus YPL241C, strain CIN2, hits give low values 1 and 0.994 | S. cerevisiae deletion strains, locus YPL256C, strain CLN2, hits give low values 0.933 | S. cerevisiae deletion strains, locus YPR119W, strain clb2, hits give low values 1 | S. cerevisiae deletion strains, locus YPR141C, strain kar3, hits give low values 0.994 | S. cerevisiae deletion strains, locus YPR163C, strain tif3, hits give low values 1.01 | S. cerevisiae deletion strains, locus YPR167C, strain met16, hits give low values 1 | S. cerevisiae deletion strains, strain wtn01, hits give low values 1.02 | S. cerevisiae strains, strain wild type, hits give low values 0.989
